Test [1] addresses T1, Serine/threonine-protein kinase TBK1 (Homo sapiens) (UniProt Q9UHD2).
T1 sequence (whole entry): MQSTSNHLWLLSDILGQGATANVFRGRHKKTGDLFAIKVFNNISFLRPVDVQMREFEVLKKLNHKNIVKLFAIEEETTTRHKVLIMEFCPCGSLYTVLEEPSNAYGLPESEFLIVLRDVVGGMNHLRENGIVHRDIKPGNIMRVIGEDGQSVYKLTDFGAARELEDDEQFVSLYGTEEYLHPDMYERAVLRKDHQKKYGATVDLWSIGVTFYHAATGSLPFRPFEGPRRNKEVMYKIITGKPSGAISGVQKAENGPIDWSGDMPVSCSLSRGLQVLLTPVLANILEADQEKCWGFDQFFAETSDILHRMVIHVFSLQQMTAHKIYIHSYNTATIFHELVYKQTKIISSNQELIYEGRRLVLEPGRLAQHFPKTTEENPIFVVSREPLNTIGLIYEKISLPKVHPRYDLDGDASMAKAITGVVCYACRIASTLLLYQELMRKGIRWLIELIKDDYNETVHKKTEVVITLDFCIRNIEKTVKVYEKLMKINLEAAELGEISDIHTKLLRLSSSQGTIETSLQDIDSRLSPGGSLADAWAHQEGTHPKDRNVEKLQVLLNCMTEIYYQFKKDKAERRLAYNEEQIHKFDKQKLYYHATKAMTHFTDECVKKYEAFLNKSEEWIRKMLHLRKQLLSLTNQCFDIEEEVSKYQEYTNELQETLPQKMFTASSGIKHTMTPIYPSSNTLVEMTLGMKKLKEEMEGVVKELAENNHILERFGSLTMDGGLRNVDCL
Particulars: at 10 µM.

The target in test [2] is T2, TGF-beta receptor type-1 (Homo sapiens) (UniProt P36897).
T2 sequence (whole entry): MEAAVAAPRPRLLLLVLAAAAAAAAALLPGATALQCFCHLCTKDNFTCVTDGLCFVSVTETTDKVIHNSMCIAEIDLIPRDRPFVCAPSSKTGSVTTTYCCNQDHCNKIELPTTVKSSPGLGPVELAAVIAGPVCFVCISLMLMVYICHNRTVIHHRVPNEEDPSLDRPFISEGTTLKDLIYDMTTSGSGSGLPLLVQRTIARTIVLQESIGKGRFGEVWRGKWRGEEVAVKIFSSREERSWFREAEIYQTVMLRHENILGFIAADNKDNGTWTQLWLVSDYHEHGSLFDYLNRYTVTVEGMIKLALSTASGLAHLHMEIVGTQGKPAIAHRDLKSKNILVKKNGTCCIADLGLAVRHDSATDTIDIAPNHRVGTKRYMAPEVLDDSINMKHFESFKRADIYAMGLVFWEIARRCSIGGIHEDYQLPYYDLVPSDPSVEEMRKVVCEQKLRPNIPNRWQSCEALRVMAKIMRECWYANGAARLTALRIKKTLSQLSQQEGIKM
The conditions noted are these: at 1 µM.

Test [3] concerns the target T2, TGF-beta receptor type-1 (Homo sapiens). Particulars: at 10 µM.
Test [4] has as its target Insulin-like growth factor 1 receptor (Homo sapiens) (UniProt P08069). The conditions noted are these: at 1 µM.
Test [5] has the same target. The conditions noted are these: at 10 µM.
Test [6] addresses T3, Inhibitor of nuclear factor kappa-B kinase subunit alpha (Homo sapiens) (UniProt O15111).
T3 sequence (whole entry): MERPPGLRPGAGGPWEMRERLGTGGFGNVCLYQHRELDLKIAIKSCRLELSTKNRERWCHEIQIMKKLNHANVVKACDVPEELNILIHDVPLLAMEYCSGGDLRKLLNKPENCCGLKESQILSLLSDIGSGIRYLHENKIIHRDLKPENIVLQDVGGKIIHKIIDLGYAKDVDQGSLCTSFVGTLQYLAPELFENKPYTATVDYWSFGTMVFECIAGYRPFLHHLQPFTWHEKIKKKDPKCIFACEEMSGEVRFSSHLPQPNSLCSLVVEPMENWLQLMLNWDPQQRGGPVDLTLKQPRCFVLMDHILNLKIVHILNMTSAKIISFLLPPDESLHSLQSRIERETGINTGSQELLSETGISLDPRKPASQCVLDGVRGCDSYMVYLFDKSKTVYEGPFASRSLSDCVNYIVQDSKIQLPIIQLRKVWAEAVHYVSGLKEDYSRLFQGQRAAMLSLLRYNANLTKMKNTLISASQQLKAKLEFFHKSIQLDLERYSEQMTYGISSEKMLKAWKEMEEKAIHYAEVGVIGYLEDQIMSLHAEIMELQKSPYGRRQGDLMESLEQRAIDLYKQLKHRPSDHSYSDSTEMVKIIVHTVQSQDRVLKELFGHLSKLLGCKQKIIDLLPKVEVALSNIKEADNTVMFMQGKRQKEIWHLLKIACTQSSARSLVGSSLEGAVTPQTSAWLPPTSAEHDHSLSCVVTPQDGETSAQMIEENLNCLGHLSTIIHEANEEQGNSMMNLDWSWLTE
The conditions noted are these: at 1 µM.

Test [7] deals with T3, Inhibitor of nuclear factor kappa-B kinase subunit alpha (Homo sapiens). The conditions noted are these: at 10 µM.
The target in test [8] is T4, Inhibitor of nuclear factor kappa-B kinase subunit beta (Homo sapiens) (UniProt O14920).
T4 sequence (whole entry): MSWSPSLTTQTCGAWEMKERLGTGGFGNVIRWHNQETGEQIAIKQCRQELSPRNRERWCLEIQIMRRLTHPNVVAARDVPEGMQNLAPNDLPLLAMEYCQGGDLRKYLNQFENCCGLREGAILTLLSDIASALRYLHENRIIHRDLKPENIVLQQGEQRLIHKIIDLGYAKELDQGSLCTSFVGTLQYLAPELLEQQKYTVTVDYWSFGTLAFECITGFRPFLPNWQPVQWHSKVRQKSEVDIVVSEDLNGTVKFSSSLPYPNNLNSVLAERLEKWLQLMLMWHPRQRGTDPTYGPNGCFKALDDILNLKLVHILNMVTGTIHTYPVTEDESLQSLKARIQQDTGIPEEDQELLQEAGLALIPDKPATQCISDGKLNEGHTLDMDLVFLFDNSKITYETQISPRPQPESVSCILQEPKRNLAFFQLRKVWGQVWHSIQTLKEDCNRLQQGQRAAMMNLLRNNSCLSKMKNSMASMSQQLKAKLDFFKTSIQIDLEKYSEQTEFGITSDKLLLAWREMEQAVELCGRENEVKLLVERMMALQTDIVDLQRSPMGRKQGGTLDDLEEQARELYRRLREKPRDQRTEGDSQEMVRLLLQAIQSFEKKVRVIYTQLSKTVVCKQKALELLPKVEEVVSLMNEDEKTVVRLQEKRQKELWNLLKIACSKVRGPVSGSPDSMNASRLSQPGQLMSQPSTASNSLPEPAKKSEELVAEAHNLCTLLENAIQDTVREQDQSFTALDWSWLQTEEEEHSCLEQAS
Particulars: at 1 µM.

The target of test [9] is T4, Inhibitor of nuclear factor kappa-B kinase subunit beta (Homo sapiens). The conditions noted are these: at 10 µM.
The target in test [10] is Insulin receptor (Homo sapiens) (UniProt P06213). The conditions noted are these: at 1 µM.
Sequence of Insulin receptor (Homo sapiens) (P06213 28-758 limits assumed): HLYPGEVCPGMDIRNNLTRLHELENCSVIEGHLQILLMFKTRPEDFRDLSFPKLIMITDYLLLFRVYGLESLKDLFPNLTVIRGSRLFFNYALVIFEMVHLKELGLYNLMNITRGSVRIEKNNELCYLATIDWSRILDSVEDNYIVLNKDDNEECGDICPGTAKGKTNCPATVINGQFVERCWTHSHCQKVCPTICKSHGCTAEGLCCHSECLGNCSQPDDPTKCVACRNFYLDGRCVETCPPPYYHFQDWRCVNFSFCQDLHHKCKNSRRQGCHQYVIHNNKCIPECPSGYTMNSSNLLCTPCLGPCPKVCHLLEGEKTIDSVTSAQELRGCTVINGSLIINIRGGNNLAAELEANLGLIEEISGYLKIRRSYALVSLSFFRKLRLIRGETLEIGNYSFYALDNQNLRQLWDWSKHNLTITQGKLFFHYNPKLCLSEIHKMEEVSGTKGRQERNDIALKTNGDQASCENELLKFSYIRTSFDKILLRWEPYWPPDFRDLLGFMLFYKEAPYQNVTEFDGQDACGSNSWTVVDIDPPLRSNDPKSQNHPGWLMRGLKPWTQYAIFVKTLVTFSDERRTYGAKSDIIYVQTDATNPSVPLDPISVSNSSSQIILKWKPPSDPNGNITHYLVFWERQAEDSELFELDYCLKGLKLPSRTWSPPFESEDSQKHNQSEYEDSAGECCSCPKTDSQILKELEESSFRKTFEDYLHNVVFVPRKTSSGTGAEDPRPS
Sequence of Insulin receptor (Homo sapiens) (P06213 763-1382 limits assumed): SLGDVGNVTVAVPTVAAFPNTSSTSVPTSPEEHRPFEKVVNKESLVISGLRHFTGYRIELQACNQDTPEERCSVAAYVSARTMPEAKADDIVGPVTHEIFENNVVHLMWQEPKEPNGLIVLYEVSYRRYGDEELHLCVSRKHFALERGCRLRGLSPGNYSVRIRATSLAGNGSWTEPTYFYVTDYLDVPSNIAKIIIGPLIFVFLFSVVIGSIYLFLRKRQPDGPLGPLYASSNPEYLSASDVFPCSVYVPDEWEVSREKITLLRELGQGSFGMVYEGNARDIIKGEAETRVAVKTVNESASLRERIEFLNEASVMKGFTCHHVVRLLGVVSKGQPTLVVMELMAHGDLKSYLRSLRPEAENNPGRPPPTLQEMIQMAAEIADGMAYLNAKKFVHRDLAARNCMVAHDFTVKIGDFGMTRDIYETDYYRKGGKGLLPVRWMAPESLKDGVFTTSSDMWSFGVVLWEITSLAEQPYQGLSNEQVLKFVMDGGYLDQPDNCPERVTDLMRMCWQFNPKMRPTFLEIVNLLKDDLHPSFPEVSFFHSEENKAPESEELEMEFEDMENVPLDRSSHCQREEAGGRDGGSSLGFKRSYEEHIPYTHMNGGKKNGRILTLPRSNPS

Sequence of Insulin-like growth factor 1 receptor (Homo sapiens) (P08069 31-736 limits assumed): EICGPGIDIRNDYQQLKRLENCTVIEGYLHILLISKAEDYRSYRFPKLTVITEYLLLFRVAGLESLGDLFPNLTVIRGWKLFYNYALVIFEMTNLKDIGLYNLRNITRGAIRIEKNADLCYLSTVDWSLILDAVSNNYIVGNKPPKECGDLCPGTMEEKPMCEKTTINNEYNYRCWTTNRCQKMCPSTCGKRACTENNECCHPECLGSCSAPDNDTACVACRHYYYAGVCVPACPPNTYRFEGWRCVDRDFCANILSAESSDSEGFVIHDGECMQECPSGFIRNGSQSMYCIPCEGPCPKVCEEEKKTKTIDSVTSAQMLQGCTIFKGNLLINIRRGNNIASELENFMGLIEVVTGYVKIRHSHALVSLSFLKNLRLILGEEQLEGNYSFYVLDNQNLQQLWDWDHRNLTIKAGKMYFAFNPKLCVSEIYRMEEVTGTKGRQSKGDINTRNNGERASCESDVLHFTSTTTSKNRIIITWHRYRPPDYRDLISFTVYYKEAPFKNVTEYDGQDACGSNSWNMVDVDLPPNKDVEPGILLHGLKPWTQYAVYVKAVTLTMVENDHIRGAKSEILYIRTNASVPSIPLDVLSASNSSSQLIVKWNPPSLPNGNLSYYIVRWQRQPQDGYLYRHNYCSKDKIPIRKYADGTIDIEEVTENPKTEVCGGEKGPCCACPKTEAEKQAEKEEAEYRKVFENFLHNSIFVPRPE
Sequence of Insulin-like growth factor 1 receptor (Homo sapiens) (P08069 741-1367 limits assumed): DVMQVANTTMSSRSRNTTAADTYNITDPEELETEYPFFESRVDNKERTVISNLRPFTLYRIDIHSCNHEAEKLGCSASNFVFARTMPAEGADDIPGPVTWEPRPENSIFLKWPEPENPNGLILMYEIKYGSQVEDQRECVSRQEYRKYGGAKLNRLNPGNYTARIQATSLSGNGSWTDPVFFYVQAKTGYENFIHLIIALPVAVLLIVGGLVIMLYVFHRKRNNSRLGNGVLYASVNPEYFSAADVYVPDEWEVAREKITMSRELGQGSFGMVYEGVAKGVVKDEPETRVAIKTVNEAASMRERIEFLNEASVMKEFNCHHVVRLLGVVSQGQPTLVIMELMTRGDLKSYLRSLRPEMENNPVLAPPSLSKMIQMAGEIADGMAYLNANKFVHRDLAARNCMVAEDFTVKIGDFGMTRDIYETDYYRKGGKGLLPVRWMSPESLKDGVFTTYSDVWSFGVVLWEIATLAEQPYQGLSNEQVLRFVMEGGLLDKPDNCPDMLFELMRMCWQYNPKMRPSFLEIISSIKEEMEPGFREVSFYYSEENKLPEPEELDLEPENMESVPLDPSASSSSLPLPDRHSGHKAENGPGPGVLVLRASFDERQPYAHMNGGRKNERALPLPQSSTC

Take `O=C1NC(=O)c2c1c1c3ccccc3[nH]c1c1[nH]c3cc(Br)ccc3c21`: the residual activity came out at 54% in test [1]; 100% in test [2]; 98% in test [3]; 96% in [4]; 99% in test [5]; 89% in test [6]. Also, the residual activity was found to be 71% in test [7], 77% in test [8], 100% in [9] and 99% in test [10].

The values above are taken from ChEMBL document CHEMBL2218924, “A broad activity screen in support of a chemogenomic map for kinase signalling research and drug discovery” (Biochem J, 2013).
